Seven compounds from PubChem BioAssay (Tox21) can be followed below.

A number with no mark means an inactive call. Records with an inconclusive call do not appear. Activity calls are given as the source filed them. Unless noted, calls come from the whole dose curve; as a rule, active = well fitted curve in the direction sought with a large enough effect in the repeat runs; inconclusive = weak or mixed curves; inactive = no such curve, though single readings can be large; an effect the other way counts as inactive or inconclusive.

Test [1] in a line: qHTS assay to identify small molecule agonists of H2AX (AID 1224845; active = well fitted activation curve with a large enough effect in the signal ratio in the repeat runs, not every such curve was filed as active; the % refers to the signal ratio). In a few lines: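 Phospho-H2AX Ser139 measured by HTRF (ex 320 nm; em 665 and 620 nm) after 24 hr antibody incubation. Compounds, 15 concentrations, 0.76% DMSO, were applied to CHO-K1 cells for 3hr at 37C before lysis.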
Background: qHTS replaces the single test concentration by a dilution series.

Test [2] can be described thus: qHTS assay to identify small molecule agonists of the hypoxia (HIF-1) signaling pathway (AID 1224846; active = well fitted activation curve with a large enough effect in the signal ratio in the repeat runs, not every such curve was filed as active; the % refers to the signal ratio). In a few lines:
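HRE-bla ME-180 cells (beta-lactamase reporter under hypoxia response element) were plated at 2,000 cells/well in medium with 0.5% dialyzed FBS, rested 5 hrs, then given compounds in DMSO for 17 hrs at 37C, 5% CO2. Reporter induction was read with CCF4-AM FRET substrate.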

Test [3] is described as follows: qHTS assay to identify small molecule agonists of H2AX - cell viability counter screen (AID 1224847; calls by dose curve;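 note: wild-type CHO-K1 cells; top concentration of the series differs between compounds; nearly all actives have a fitted effect of over 30% in size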). In a few lines:
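CHO-K1 wt, 1000 cells/well, o/n 37C; cpds 15 conc, 3 h 37C, 0.76% DMSO; CellTiter-Glo, 30 min RT, luminescence.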

Test [4] can be described thus: qHTS RealTime-Glo MT Cell Viability Assay in HepG2 cells - 24 hour (AID 1224867). Note: nearly all actives have a fitted effect of over 50% in size. In a few lines:
(§1)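 Real-time, nonlytic viability: 600 HepG2 cells/well mixed with NanoLuc enzyme plus prosubstrate; 5 h settle, compound (DMSO) added by pintool; luminescence monitored over 40 h at 37 C.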

Test [5] can be described thus: qHTS RealTime-Glo MT Cell Viability Assay in HEK293 cells - 32 hour (AID 1224868). Note: top concentration of the series differs between compounds; nearly all actives have a fitted effect of over 50% in size. In short, it runs like this: (§2)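 Cells + reagent dispensed (600 cells/well, HEK293) → 5 h at 37 C/5% CO2 → 23 nL compound in DMSO pinned → 40 h at 37 C → luminescence read at 0, 8, 16, 24, 32, 40 h.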
Test [6] can be described thus: A CellTox Green Cytotoxicity Assay to monitor cytotoxicity in HEK293 cells - 0 hour (AID 1224869). Note: nearly all actives have a fitted effect of over 50% in size. In a few lines:
(§3)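 HEK293 cells premixed with CellTox Green dye were seeded at 600 cells/well and left 5 h at 37 C/5% CO2 before pin transfer of 23 nL compound in DMSO. Fluorescence from dye bound to dead-cell DNA was read during 40 h treatment.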

Test [7] can be described thus: qHTS RealTime-Glo MT Cell Viability Assay in HepG2 cells - 40 hour (AID 1224870). Note: nearly all actives have a fitted effect of over 50% in size. In short, it runs like this: (§4)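 Real-time viability: cells seeded at 600 per well together with NanoLuc and cell-permeant prosubstrate, compounds added after 5 h incubation. Luminescence tracked at 0, 8, 16, 24, 32 and 40 h of exposure.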
A short description of test [8]: A CellTox Green Cytotoxicity Assay to monitor cytotoxicity in HEK293 cells - 40 hour (AID 1224871). Note: nearly all actives have a fitted effect of over 45% in size. In short, it runs like this:
as §3

Test [9] is described as follows: qHTS RealTime-Glo MT Cell Viability Assay in HEK293 cells - 16 hour (AID 1224872). Note: nearly all actives have a fitted effect of over 50% in size. Note: potency is the fitted concentration of half-maximal effect. In short, it runs like this:
as §2

Test [10] can be described thus: qHTS RealTime-Glo MT Cell Viability Assay in HepG2 cells - 8 hour (AID 1224873). Note: nearly all actives have a fitted effect of over 55% in size. In short, it runs like this:
as §4

Test [11] is described as follows: qHTS RealTime-Glo MT Cell Viability Assay in HEK293 cells - 40 hour (AID 1224874). Note: nearly all actives have a fitted effect of over 50% in size. Note: potency is the fitted concentration of half-maximal effect. Particulars: RealTime-Glo luminescence; max response: active compounds read low. In short, it runs like this:
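HEK293 cells mixed with RealTime-Glo reagents (NanoLuc plus cell-permeant prosubstrate) at 600 cells/well, preincubated 5 h at 37 C/5% CO2, then given 23 nL compound in DMSO. Nonlytic luminescence from viable cells was read at 0, 8, 16, 24, 32 and 40 h.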

Test [12] in a line: A CellTox Green Cytotoxicity Assay to monitor cytotoxicity in HEK293 cells - 24 hour (AID 1224875). Note: nearly all actives have a fitted effect of over 45% in size. In short, it runs like this: as §3
A short description of test [13]: A CellTox Green Cytotoxicity Assay to monitor cytotoxicity in HepG2 cells - 16 hour (AID 1224876). Note: nearly all actives have a fitted effect of over 45% in size. In short, it runs like this:
(§5)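 HepG2 cells were seeded together with the CellTox Green dye at 600 cells/well, left 5 h at 37 C/5% CO2, then given compounds in DMSO. Fluorescence from dye bound to dead-cell DNA was read repeatedly over 40 h of treatment at 37 C.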

Test [14] in a line: qHTS RealTime-Glo MT Cell Viability Assay in HepG2 cells - 32 hour (AID 1224877). Note: nearly all actives have a fitted effect of over 55% in size. In a few lines:
as §1

Test [15] can be described thus: A CellTox Green Cytotoxicity Assay to monitor cytotoxicity in HepG2 cells - 24 hour (AID 1224878). Note: nearly all actives have a fitted effect of over 45% in size. In short, it runs like this: as §5
Test [16] can be described thus: A CellTox Green Cytotoxicity Assay to monitor cytotoxicity in HepG2 cells - 40 hour (AID 1224879). Note: nearly all actives have a fitted effect of over 40% in size. In short, it runs like this:
as §5

Test [17] in a line: qHTS assay to identify small molecule agonists of the hypoxia (HIF-1) signaling pathway - cell viability counter screen (AID 1224844; calls by dose curve; note: nearly all actives have a fitted effect of over 50% in size). In a few lines:
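HRE-bla ME-180 cells in medium with 0.5% dialyzed FBS were preincubated 5 hrs at 37C, exposed to compounds for 17 hrs, then viability was read as CellTiter-Glo luminescence after 30 min at room temperature, in the reporter wells.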

A short description of test [18]: qHTS assay to identify small molecule antagonists of the estrogen related receptor (ERR) signaling pathway from Tox21 library (AID 1224848). Note: nearly all actives have a fitted effect of over 50% in size. In a few lines:
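Reading was by luminescence 30 min after ONE-Glo addition. Before that, ERR cells at 2,000 per well had rested 6 h at 37 C/5% CO2 and then received pin-tooled compounds in DMSO for 18 h at 37 C.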

Test [19] in a line: qHTS assay to identify small molecule agonists of the estrogen related receptor (ERR) signaling pathway from Tox21 library (AID 1224849; calls by dose curve; note: nearly all actives have a fitted effect of over 15% in size). Particulars: ERR reporter cell line, ONE-Glo luciferase, 18 h; at 92.4 µM (top of the series) unless noted. In a few lines: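 ERR reporter cell line (NTP) seeded, rested 6 h at 37 C/5% CO2, then pinned with Tox21 compounds in DMSO. After 18 h at 37 C, ONE-Glo luciferase luminescence was read following 30 min at room temperature.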
% is set by controls: 0 for no effect and ±100 for the full control effect.

Regarding `CCCCCCCCS`, the Potency entry in test [1], in [3], in [5], in test [6], in [7] and in [8] was “inactive” each time. In addition, the Potency entry in test [9], in test [12], in [13], in test [14], in test [15] and in test [16] was “inactive” throughout. Also, the compound was classed as inactive in [2], in test [4] and in test [10]. The max response in test [11] is 7.45%.
Consider `CNc1ccccc1`, for which the Potency entry in test [17], in test [18], in test [5], in test [6], in test [7] and in test [8] was “inactive” throughout. For the same compound, the Potency result in [9], in test [12], in [13], in test [14], in test [15] and in [16] was “inactive” each time. In addition, the call in test [2], in [4] and in test [10] was inactive. The max response in test [11] was 4.77%.
As to `O=C1c2ccccc2C(=O)C1c1ccc2cc(S(=O)(=O)O)cc(S(=O)(=O)O)c2n1`, the Potency entry in test [3], in test [18], in test [5], in test [7], in [8] and in [9] was “inactive” each time. The Potency entry in test [12], in [13], in [14] and in [16] was “inactive” throughout. Besides, the activity change, positive = activation in test [19] was 54.8% (active). The call in test [4] and in test [10] was inactive. In addition, the max response in test [11] is -25.3%.
For the compound `O=C(OCCOCCOCCOC(=O)c1ccccc1)c1ccccc1`, the Potency result in test [1], in [5], in test [7], in test [9], in [12] and in test [13] was “inactive” in each case. Moreover, the Potency entry in [14] was “inactive”. Further, the call in test [2], in test [4] and in [10] was inactive. Also, in test [11], the max response was 13.2%.
For `C1=COCCC1`, the Potency entry in [17], in [1], in test [5], in [7], in [8] and in test [9] was “inactive” throughout. Also, the Potency entry in test [12], in test [13], in [14], in [15] and in test [16] was “inactive” each time. For the same compound, the compound was classed as inactive in [2], in [4] and in [10]. Also, in [11], the max response is 1.01%.
With `Clc1cc(Cl)c2c(c1)N=C1CCCCCN1C2`, the Potency entry in test [1], in test [18], in test [6], in test [7], in test [8] and in [12] was “inactive” in each case. In addition, the Potency entry in test [13], in [14], in test [15] and in [16] was “inactive” each time. Also, the compound was called inactive in test [2], in test [4] and in test [10]. Moreover, the activity change, positive = activation in [19] is 2.85% [at 42.5 µM]. The values for the Potency in test [9] and in test [11] were 21.3 µM (active) and 23.9 µM (active), respectively.
With `O=C1c2ccccc2C(=O)c2c1ccc(O)c2O`, the Potency result in [17], in [5], in test [6], in test [7], in test [8] and in test [9] was “inactive” in each case. For the same compound, the Potency entry in [12], in test [13], in test [14], in [15] and in test [16] was “inactive” in each case. Moreover, the result in test [2], in test [4] and in [10] was inactive. Further, in test [11], the max response is -2.45%.
